Measurements as given in PubChem BioAssay AID1508600 (Functional Genomics Laboratory (NCATS/FGL), 2020).
The whole screen tested about 53,000 sequences, of which about 3,700 (7%) were called active.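 How the source made its calls: active means gene knockdowns whose robust z-score for IL-1 alpha signal is at least 2 or at most -2, so actives lie on both sides; inactive means the rest.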 The sample as a whole holds a higher share of actives than the screen did.

Test: Components of the Cytosolic LPS Sensing Pathway: Gene Identification via Genome-wide siRNA Screen;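 further: robust z of the log signal after scaling to non-targeting control siRNA wells of the plate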
Conditions: RAW264.7 macrophages, IL-1a HTRF, actives lie on both sides, screened at 100 nM (by protocol), cells primed 5 h with Pam3CSK4 first
Outline: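 Knockdown: 100 nM siRNA, 48h, RAW264.7. Stimulation: Pam3CSK4 5 h, then LipidA via TransIT-TKO 24 h. Output: supernatant IL-1a HTRF, negative-control-normalized, log robust z-score; viability by CellTiter-Glo.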

Sequence	z-score
GGUUUCUUUGCCUACCCAGTT against Prrc2b	-1.13 (inactive)
GGGACAAAAACACAUGUACTT against Kif5c	0.773 (inactive)
GGCUUGUUUUGCCCAGAUGTT against Olfr398	-2.94 (active)
CCUGAUAUUCCAUCCUGAATT against Acad10	-0.626 (inactive)
GGGAAUAUGUGAAACAGACTT against Syk	-0.229 (inactive)
CCUCAUUCAGGGAGUUCCATT against 2200002J24Rik	-1.52 (inactive)
GCGGCUUUGUAUACAAGUUTT against Vwc2l	1.11 (inactive)
CCCAGGAAGCCUUUGAUCUTT against Gmnn	0.263 (inactive)
CCGUUAGGUUUUUAUCCAATT against Ube2b	0.193 (inactive)
GCCAGGAAUGCUAUUCUCGTT against Lrg1	-2.26 (active)
GCCUUCAUUAUUUUAAUGCTT against Ilf3	0.0185 (inactive)
GCUGAACGGUCUCAAACAGTT against Cdca3	0.395 (inactive)
GGUUUAGAAUGCAUAACAGTT against Dzank1	-0.217 (inactive)
GGUAGCUAUUAAAGAAUCCTT against AW209491	1.12 (inactive)
GGAGGAUCUAUACCACGGUTT against Npffr2	0.565 (inactive)
GGGCCUCAUCUUUGUGGUATT against Arf5	0.359 (inactive)
GCUAGAUGUAGAUAGAUAATT against Plekhm3	-0.569 (inactive)
GCCUUUCUGAGGGAUUUUGTT against Eif1ad	-1.81 (inactive)
CCGACGGAUAGCUUGGAUGTT against Fgb	-0.214 (inactive)
CCAAUUCCUGGGUGCACACTT against Olfr309	-0.691 (inactive)
GGUUAUGAUCGGCAUCGCUTT against Fam24a	-1.46 (inactive)
GCCACACACCUUCUAUAAUTT against Ptprs	-0.62 (inactive)

Sequence	z-score
GAGAGAGGGAAUUUGCUCCTT against Pcdhb8	2.6 (active)
GGAAUUCCUUACCUUCUUATT against Cyp2c65	-0.269 (inactive)
GCUUCUAAGCUUUAGAGGGTT against Rassf10	-1 (inactive)
GCAACUGCCUAGGCUUGAUTT against Slc30a7	4.79 (active)
GGUGACAUAUUUGAAGUGGTT against Dmwd	-0.000303 (inactive)
GGAGUUUCUACGUGUAUGCTT against Tpra1	-0.161 (inactive)
GGACUCAUUGACUUCAUCATT against Atg12	-1.8 (inactive)
CGGUAGAAGGCUUAGGCAATT against Aox1	-0.922 (inactive)
GGCUGAAGCGCAAGAGGAATT against Wdr46	2.68 (active)
GGUUUGAAAUGAAACUUCATT against Nedd4l	-0.0699 (inactive)
GGCAGCAGCACUGAUUACUTT against Gjc2	-2.17 (active)
GGAAAUUGCACCUUUAAAGTT against Rnf130	0.335 (inactive)
GCCCGUAUAGGUAUUGGUCTT against Mpg	2.06 (active)
GGCAGAGAGUCUACAUAUGTT against Bcar3	-0.272 (inactive)
CCUCUGCUUUGUUACUUCCTT against Olfr1431	-0.287 (inactive)
GCCUAUAAGGAAUAACAAGTT against Cerkl	1.27 (inactive)
GGUUCCUUAAUCACUUUGCTT against Ndufa9	-0.139 (inactive)
CGAUGAUAAAACGAACAAGTT against Plppr5	2.78 (active)
GGGCUCUACAGUUUUUAAUTT against Atp5g3	1.31 (inactive)
GCUACGCAAUAAGACCACATT against Lamc3	2.25 (active)
CCUGGUUUACAUGUACGGGTT against Tap2	0.494 (inactive)
CCAGCUUUUGUUUGUUAGATT against Trappc11	0.56 (inactive)

Sequence	z-score
CGGUCUUUAUACACAUAUATT against Wnt7a	-0.0297 (inactive)
GGGACACUGUGUCCCUUCUTT against Tmem189	-0.0937 (inactive)
CGAAAGGUCAAAUUAACAGTT against Serpinb5	1.23 (inactive)
GGUCUACUGACUCAAAGUCTT against Mrps33	2.2 (active)
GGGAUAAAUAUGAAGAAAGTT against Tacc2	-1.46 (inactive)
CUCAGAUAUUCUUUUCCCATT against Olfr142	-1.25 (inactive)
GGUACUGGAUCAAAGAAACTT against Gm11992	-1.75 (inactive)
GGGACAUUAAUAAACCUGATT against Omg	-0.269 (inactive)
CCUAGGUCAUAUUUCUCCATT against Bgn	0.224 (inactive)
CCUAUUAAUAUGGAAAGUGTT against Arcn1	0.675 (inactive)
GGCGUAGGGCCAUAUCAUUTT against Olfr109	-0.117 (inactive)
GGUACAUCUAUUUCUUGUUTT against Ncam2	-1.2 (inactive)
GGAGUCAGUACUGUAAAAUTT against Rin2	-1.91 (inactive)
GGAUCUCGAAGUUACUGCATT against Dnajc5b	1.77 (inactive)
GCUGGAAGCAUUUGUUUUUTT against Uap1	2.19 (active)
AUUUCUGUAAGGCAAAUGUTT against Olfr970	-0.454 (inactive)
CCCUAACAUUGAGAUGAUUTT against Peg10	-0.369 (inactive)
GGGCCAGAAGAAGAGUCGATT against Mllt6	-0.304 (inactive)
GGAGGUUGAGGCUUCUAAGTT against Pacsin3	1.2 (inactive)
GGGUGUUGAUGUCAUUGUGTT against Dbn1	1.51 (inactive)
GCAAAUCAGUCUAUCGCUGTT against Mcpt8	0.39 (inactive)
GGUGGAAUAUUUCAUGGACTT against Csnk2a1	3.43 (active)

Sequence	z-score
GGGAAGGAUGACCUAACAATT against Gpatch4	-0.839 (inactive)
GGAGAUUGAACAGUCAAACTT against Pex5	3.01 (active)
GGCUCUCUGGAGAAUCAUGTT against Slc25a28	0.0751 (inactive)
GGAACAGCAGCUUCCCUAATT against 4930555G01Rik	-0.0144 (inactive)
GGGACAACCCAUCAACAAUTT against Catsper1	-0.614 (inactive)
GAAUGCUCUGAGACUUUUATT against Cd300c2	-2.48 (active)
GGAUUUUGAUCUAAUGAGATT against Zfp354c	0.366 (inactive)
GCUUUUAACAUCGAGUAAUTT against Top2b	-0.627 (inactive)
GGAUUUGUAAAUUACCUGGTT against Clec4d	0.544 (inactive)
CGAGAUCAUCUCAAAUAUCTT against Man2a1	-0.0408 (inactive)
CCCACGAGGGAUAUAUCUGTT against Cd3d	-0.994 (inactive)
GGCAUUUGACUUUAUUGCATT against Nit1	3.54 (active)
GCCAGUUCCUAUCUGGCUUTT against 4931428L18Rik	1.03 (inactive)
CGUACUUCAGCGAUUUAAATT against Exoc2	0.555 (inactive)
GGCUUUGAUGUCAGCACUGTT against Ngrn	0.247 (inactive)
GGCAGAUGUGUUUGCUUUUTT against Pbk	3.51 (active)
GGUCUUCAUCUGUCCAACUTT against Tmlhe	-2.09 (active)
CCGACAAACGCAAGGUGAUTT against Rtl8c	-0.382 (inactive)
GGCAUGAAACCUCCAAAGCTT against 1520401A03Rik	0.643 (inactive)
UCUCAUUGCAAUUCUGGGATT against Olfr675	0.566 (inactive)
GCUUAGUUUAUGAGAAUGCTT against Ptprh	-0.791 (inactive)
GGAAACCAUCAUGAAGAAATT against Siae	-0.127 (inactive)

Sequence	z-score
GGUCAAAGUCUAGGAGUUUTT against Spp1	2.56 (active)
GUAUUGUCAUCAUCAUUUCTT against Olfr910	0.115 (inactive)
GGAGGAAGACACUCCCUCUTT against Atf4	-0.778 (inactive)
GGAAAAUAGGGCGACAAAUTT against Tdrd7	0.673 (inactive)
GGACAUGUUUGUGUUAAAGTT against Ctnna1	0.187 (inactive)
GGUGUAACACUCAUUUAUCTT against Ifitm3	2.88 (active)
CCUCACAAAUAUACAGUUCTT against Pira2	0.519 (inactive)
GGUCACCACUCCAUAUUCUTT against Vsir	-0.561 (inactive)
GGAAGCAUUGAUUUUCAUCTT against Prok2	1.82 (inactive)
UGCAUGGACUUACGAAAGATT against Tas2r115	0.454 (inactive)
GAUUCCAAGACAUUAAACATT against Fxn	0.485 (inactive)
GGAGCUUUUGGACCACUUGTT against Tmod1	-0.892 (inactive)
GGCUCAGCUCAUGAACGACTT against Acvr2b	-0.00307 (inactive)
GCAAGUGACGGUUUAUCUGTT against Las1l	-1.68 (inactive)
GGCCAUUGUUGAAAUGUACTT against Myh14	0.175 (inactive)
GGAGGGACAUGGAGAUUACTT against Ptpn18	3.15 (active)
GGAUCUCAUACAGAAUCCGTT against Haus4	0.216 (inactive)
GACAGAAAUAUAGACUCGATT against Ppp1r42	-2.45 (active)
CCAUUUAUUUGGACUUGUATT against Lig4	0.303 (inactive)
GGAUGUCAAGGACACAGUATT against Olfr73	-1.04 (inactive)
